Measurements taken from the supplement of paper PMC10849652.
About 7,900 targets were measured; listed, in parts, are those with a hit and a random draw of the rest. About 0.6% of all pairs of compound and target were hits. A number with no mark means an inactive call.

Tests used:
Experiment in all cases: log2 fold change, soluble protein after heating vs DMSO (PISA); higher = thermal stabilisation; K562 cells, 10 uM, 30 min; active = over 0.2 and 3.5 SD of the protein, either way, in both replicates (recomputed)
[1] = compound: CC1=C(C=C(C=C1)NC(=O)C2=CC(=CC=C2)C(C)(C)C#N)NC3=CC4=C(C=C3)N=CN(C4=O)C
Method in brief: (§1)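 K562 cells (2×10^6 cells/mL) were treated with 10 μM compound for 30 min, and aliquots were heated for 3 min over 48°C-58°C. Pooled aliquots were extracted in PBS with 0.5% NP-40 at 4°C, and the supernatant after 21,000xg for 90 min was measured by TMTpro 16plex LC-MS/MS with channel sums equalised. Reported thermal stability, relative to control samples and from duplicates, is a log2 fold change.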

[2] = compound: CC1=C(C=C(C=C1)NC(=O)C2=CC(=CC=C2)N(C)C)NC(=O)C3=CC=C(C=C3)O
Method in brief: as §1

[3] = compound: CC1=CC=C(C=C1)SC2=C3C=C(SC3=CN=C2)C(=O)N
Method in brief: as §1

[4] = compound: CC1=NC(=CC=C1)C2=C(N=C(N2)C(C)(C)C)C3=CC4=NC=CN=C4C=C3
Method in brief: as §1

[5] = compound: CCCCN(Cc1ccc(C(=O)NO)cc1)C(=O)Nc1ccccc1 [Nexturastat A]
Method in brief: as §1

[6] = compound: CCCS(=O)(=O)Nc1ccc(F)c(C(=O)c2c[nH]c3ncc(-c4ccc(Cl)cc4)cc23)c1F [vemurafenib]
Method in brief: as §1

[7] = compound: CCCS(=O)(=O)Nc1ccc(F)c(C(=O)c2c[nH]c3ncc(Cl)cc23)c1F
Method in brief: as §1

[8] = compound: CCCc1cc(C)[nH]c(=O)c1CNC(=O)c1cc(-c2ccnc(N3CCN(C)CC3)c2)cc2c1cnn2C(C)C
Method in brief: as §1

[9] = compound: CCN(CC)Cc1ccc2cc(COC(=O)Nc3ccc(C(=O)NO)cc3)ccc2c1 [givinostat]
Method in brief: as §1

[10] = compound: CCN(CCCOc1ccc2c(Nc3cc(CC(=O)Nc4cccc(F)c4)[nH]n3)ncnc2c1)CCOP(=O)(O)O [barasertib]
Method in brief: as §1

Chain of UniProt Q93096 (Q93096 whole entry, looked up): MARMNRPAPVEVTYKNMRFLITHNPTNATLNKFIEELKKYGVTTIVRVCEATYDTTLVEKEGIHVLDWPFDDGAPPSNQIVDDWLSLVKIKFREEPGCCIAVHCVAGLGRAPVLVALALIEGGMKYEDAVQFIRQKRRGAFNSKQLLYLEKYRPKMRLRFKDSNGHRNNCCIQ
Chain of UniProt P0CAP2 (P0CAP2 whole entry, looked up): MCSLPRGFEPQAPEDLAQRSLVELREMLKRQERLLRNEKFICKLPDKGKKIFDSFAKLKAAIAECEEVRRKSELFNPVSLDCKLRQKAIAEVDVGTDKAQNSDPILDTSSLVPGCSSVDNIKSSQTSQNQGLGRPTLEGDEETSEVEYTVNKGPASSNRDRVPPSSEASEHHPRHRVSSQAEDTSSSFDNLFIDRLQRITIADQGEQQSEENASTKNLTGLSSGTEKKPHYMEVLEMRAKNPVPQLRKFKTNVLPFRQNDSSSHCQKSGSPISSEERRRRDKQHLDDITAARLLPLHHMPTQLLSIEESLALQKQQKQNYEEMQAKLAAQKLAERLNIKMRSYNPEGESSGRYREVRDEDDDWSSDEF
Chain of UniProt Q13356 (Q13356 whole entry, looked up): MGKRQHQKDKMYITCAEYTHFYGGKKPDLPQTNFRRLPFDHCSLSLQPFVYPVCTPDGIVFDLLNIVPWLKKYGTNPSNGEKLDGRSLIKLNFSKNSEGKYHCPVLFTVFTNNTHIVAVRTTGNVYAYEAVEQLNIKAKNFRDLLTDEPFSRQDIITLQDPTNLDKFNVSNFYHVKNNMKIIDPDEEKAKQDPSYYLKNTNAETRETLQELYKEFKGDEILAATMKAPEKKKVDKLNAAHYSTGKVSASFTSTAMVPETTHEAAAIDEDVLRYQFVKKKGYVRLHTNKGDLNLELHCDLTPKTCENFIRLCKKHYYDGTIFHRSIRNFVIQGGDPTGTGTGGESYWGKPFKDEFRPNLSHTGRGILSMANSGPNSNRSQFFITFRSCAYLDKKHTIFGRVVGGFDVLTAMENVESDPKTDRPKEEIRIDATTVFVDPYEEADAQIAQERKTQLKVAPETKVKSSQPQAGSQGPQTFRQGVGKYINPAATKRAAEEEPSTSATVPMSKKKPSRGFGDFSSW
Chain of UniProt Q8NBL1 (Q8NBL1 whole entry, looked up): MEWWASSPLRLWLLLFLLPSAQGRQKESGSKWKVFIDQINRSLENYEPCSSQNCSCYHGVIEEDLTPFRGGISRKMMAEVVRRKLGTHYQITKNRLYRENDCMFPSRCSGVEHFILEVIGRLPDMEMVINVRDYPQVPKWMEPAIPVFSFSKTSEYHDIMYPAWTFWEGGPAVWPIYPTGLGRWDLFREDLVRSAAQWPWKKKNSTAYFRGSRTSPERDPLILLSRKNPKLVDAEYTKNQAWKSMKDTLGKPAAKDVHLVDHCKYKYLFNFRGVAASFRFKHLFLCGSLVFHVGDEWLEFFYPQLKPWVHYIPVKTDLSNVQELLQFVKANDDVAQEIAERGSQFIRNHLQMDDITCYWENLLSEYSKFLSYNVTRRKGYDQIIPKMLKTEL
Chain of UniProt P15735 (P15735 whole entry, looked up): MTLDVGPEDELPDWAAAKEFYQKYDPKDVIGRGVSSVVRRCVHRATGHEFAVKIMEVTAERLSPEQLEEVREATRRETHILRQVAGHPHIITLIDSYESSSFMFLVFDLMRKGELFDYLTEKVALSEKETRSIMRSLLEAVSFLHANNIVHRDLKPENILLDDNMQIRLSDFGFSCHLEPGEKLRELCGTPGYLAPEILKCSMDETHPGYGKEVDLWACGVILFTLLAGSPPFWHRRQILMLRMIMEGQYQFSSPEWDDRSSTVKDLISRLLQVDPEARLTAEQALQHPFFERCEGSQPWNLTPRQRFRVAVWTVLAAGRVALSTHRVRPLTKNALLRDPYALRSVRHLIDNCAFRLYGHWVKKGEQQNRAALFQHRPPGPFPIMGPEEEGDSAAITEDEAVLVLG
Chain of UniProt Q8WUK0 (Q8WUK0 whole entry, looked up): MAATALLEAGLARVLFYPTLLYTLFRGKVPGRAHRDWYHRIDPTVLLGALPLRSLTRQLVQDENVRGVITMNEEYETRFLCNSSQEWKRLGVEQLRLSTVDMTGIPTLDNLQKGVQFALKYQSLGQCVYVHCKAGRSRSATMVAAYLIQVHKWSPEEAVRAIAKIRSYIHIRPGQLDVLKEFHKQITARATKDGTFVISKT
Chain of UniProt Q8WUM4 (Q8WUM4 whole entry, looked up): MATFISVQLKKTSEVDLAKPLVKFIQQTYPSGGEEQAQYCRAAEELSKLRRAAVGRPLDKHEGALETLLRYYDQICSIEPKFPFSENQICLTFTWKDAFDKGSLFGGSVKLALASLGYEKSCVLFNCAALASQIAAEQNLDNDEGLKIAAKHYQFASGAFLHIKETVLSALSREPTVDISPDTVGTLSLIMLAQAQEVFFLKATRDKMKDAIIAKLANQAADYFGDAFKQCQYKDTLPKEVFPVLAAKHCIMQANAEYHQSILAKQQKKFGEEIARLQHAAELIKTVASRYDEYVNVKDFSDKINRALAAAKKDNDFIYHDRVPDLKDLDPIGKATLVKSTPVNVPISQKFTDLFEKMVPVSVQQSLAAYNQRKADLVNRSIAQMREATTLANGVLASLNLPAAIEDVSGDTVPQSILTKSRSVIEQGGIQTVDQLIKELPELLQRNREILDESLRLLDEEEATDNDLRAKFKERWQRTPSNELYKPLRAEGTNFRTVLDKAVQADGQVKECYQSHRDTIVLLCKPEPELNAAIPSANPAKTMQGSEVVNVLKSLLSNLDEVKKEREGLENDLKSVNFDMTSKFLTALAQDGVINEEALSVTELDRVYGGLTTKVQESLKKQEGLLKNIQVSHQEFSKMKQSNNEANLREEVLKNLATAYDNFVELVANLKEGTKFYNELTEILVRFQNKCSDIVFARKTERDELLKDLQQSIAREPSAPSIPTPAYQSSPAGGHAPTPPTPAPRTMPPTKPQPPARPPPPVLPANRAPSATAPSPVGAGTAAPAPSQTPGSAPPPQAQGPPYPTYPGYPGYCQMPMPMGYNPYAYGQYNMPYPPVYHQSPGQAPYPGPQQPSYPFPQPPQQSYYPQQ
Chain of UniProt P13861 (P13861 whole entry, looked up): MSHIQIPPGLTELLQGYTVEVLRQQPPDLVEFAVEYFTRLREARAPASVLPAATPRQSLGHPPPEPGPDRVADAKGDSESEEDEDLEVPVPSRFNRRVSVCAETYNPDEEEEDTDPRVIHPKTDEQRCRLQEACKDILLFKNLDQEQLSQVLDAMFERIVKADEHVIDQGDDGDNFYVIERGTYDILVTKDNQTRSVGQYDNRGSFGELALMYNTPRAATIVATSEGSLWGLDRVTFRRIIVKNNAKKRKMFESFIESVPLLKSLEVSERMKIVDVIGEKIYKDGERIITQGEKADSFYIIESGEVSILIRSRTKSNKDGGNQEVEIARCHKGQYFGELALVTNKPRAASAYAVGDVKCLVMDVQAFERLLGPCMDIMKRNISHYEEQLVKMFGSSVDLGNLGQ
Chain of UniProt Q12974 (Q12974 whole entry, looked up): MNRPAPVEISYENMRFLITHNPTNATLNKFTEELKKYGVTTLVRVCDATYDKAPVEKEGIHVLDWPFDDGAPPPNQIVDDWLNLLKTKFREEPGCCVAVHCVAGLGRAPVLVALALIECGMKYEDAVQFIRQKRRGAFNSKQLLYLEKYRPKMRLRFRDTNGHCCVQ
Chain of UniProt Q29RF7 (Q29RF7 whole entry, looked up): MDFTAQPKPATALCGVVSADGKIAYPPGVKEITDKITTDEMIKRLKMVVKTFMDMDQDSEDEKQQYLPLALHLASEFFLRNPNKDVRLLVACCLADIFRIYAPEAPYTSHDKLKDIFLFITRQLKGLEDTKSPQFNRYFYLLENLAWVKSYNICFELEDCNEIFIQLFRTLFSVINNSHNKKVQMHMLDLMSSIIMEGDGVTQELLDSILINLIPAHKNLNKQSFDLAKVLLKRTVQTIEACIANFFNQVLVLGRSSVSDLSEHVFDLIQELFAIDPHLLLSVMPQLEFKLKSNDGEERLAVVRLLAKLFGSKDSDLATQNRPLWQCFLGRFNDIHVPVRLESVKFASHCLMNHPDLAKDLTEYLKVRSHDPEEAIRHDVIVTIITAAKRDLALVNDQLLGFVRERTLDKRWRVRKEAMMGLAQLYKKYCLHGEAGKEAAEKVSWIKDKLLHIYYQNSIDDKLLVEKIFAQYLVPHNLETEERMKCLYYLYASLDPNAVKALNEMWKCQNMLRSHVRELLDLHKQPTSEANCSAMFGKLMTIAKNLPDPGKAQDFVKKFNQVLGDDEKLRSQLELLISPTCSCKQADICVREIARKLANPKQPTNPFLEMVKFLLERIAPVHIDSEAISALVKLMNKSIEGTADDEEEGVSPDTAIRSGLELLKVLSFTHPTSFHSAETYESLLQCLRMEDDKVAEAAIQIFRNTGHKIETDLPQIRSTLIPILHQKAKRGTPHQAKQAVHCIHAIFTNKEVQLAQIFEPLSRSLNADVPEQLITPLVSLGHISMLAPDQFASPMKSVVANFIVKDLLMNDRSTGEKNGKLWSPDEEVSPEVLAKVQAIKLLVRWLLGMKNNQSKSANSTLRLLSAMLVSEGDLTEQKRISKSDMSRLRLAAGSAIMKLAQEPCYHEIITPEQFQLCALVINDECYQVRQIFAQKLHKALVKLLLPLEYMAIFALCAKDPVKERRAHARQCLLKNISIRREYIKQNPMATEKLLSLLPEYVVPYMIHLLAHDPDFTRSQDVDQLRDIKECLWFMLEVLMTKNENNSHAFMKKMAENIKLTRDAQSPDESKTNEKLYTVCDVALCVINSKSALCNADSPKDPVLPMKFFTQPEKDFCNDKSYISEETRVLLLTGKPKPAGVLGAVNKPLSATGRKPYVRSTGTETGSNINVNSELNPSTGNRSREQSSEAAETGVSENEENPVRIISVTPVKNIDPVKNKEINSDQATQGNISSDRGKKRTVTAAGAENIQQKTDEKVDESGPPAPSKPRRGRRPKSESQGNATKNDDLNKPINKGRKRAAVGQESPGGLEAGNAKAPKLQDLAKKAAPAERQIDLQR

Target | log2 fold change [1] | log2 fold change [2] | log2 fold change [3] | log2 fold change [4] | log2 fold change [5] | log2 fold change [6] | log2 fold change [7] | log2 fold change [8] | log2 fold change [9] | log2 fold change [10]
PRKAR2B (UniProt P31323) | 0.04 | 0.017 | 0.038 | 0.022 | 0.046 | 0.033 | 0.052 | -0.014 | 0 | 0.047
PRKACA (UniProt P17612) | -0.002 | -0.008 | -0.023 | 0.043 | 0.099 | 0.015 | 0.019 | -0.019 | 0.006 | -0.008
POLR2C (UniProt P19387) | -0.097 | -0.058 | 0.038 | -0.011 | 0.126 | 0.021 | 0.066 | -0.005 | 0.042 | 0.022
PRPF38A (UniProt Q8NAV1) | 0.005 | -0.023 | -0.058 | 0.017 | 0.019 | -0.118 | -0.089 | 0.065 | 0.005 | -0.024
PTP4A1 (UniProt Q93096) | -0.007 | -0.005 | 0.023 | 0.023 | 0.002 | 0 | 0.062 | -0.024 | -0.003 | 0.035
PDS5A (UniProt Q29RF7) | 0.093 | -0.109 | 0.012 | 0.12 | 0.057 | 0.143 | 0.294 | 0 | 0.208 | 0.275
PRKACB isoform 2 (UniProt P22694) | -0.014 | 0.015 | 0.011 | 0.077 | 0.059 | -0.007 | 0.031 | -0.129 | -0.024 | 0.036
PDCD6IP (UniProt Q8WUM4) | 0.032 | -0.079 | 0.077 | 0.058 | 0.066 | 0.106 | 0.153 | 0.119 | 0.183 | 0.135
POGLUT1 (UniProt Q8NBL1) | -0.063 | -0.027 | -0.081 | -0.024 | -0.025 | -0.139 | -0.034 | 0.043 | 0.052 | -0.022
PPP1R35 (UniProt Q8TAP8) | -0.011 | 0.065 | 0.025 | 0.034 | -0.009 | -0.049 | 0.008 | -0.027 | 0.112 | -0.074
PCK2 (UniProt Q16822) | -0.002 | -0.064 | -0.008 | 0.045 | -0.065 | -0.006 | 0.002 | 0.014 | -0.13 | 0.011
PTRHD1 (UniProt Q6GMV3) | -0.051 | -0.098 | 0.017 | 0.022 | 0.074 | 0.059 | -0.024 | -0.024 | -0.008 | 0.034
PRMT7 (UniProt Q9NVM4) | 0.056 | -0.197 | 0.065 | -0.055 | -0.003 | -0.03 | 0.145 | -0.014 | 0.042 | 0.023
PTP4A2 (UniProt Q12974) | 0.026 | -0.045 | 0.012 | 0.076 | -0.069 | -0.002 | -0.129 | 0.02 | -0.022 | -0.006
PRKCQ (UniProt Q04759) | 0.013 | -0.043 | 0.073 | -0.004 | -0.055 | 0.015 | 0.065 | -0.065 | 0.052 | 0.03
PLSCR1 (UniProt O15162) | 0.13 | 0.06 | 0.025 | -0.002 | 0.008 | -0.05 | 0.088 | -0.101 | -0.033 | -0.104
PPIL2 (UniProt Q13356) | 0.005 | -0.084 | 0.04 | 0.023 | -0.059 | 0.113 | 0.123 | 0.016 | 0.123 | 0.073
PIP4K2A (UniProt P48426) | -0.027 | -0.061 | 0.017 | -0.005 | -0.051 | -0.044 | 0.004 | -0.01 | -0.052 | 0.022
PSMD7 (UniProt P51665) | -0.011 | -0.005 | -0.047 | -0.038 | 0.145 | -0.073 | -0.029 | 0.045 | -0.03 | -0.05
PPIL1 (UniProt Q9Y3C6) | -0.002 | 0.023 | 0 | -0.024 | 0.025 | -0.045 | 0.027 | -0.016 | -0.038 | 0.033
PARL (UniProt Q9H300) | 0 | 0.025 | 0.02 | 0.002 | -0.098 | -0.014 | 0.057 | -0.036 | 0.068 | -0.022
PHKG2 (UniProt P15735) | 0.012 | -0.007 | -0.083 | -0.031 | 0.002 | -0.003 | -0.004 | 0 | 0.01 | -0.079
PSMB6 (UniProt P28072) | 0.002 | 0.306 | -0.036 | -0.001 | -0.019 | -0.038 | -0.062 | -0.024 | -0.025 | -0.04
POLR2M (UniProt P0CAP2) | 0.007 | -0.014 | 0.027 | 0 | -0.019 | 0.021 | -0.062 | 0 | -0.031 | -0.009
PDCD2L (UniProt Q9BRP1) | -0.001 | -0.104 | 0.052 | 0.068 | 0 | -0.038 | 0.079 | 0.045 | -0.088 | 0.069
PTPMT1 (UniProt Q8WUK0) | 0.043 | -0.019 | 0.025 | 0.025 | -0.114 | -0.047 | 0.031 | -0.029 | -0.029 | 0.041
PPT1 (UniProt P50897) | -0.017 | 0.009 | 0.046 | 0.013 | -0.081 | 0 | -0.003 | -0.107 | -0.022 | -0.017
PRKAR2A (UniProt P13861) | 0.141 | 0.001 | 0.011 | -0.033 | 0.008 | -0.021 | -0.021 | 0.019 | 0.024 | -0.001
PYGB (UniProt P11216) | -0.284 (active) | 0.015 | 0.008 | 0.005 | -0.074 | 0.009 | -0.023 | -0.044 | 0.012 | 0.001
PSMC4 (UniProt P43686) | 0.016 | 0.013 | -0.049 | -0.036 | 0.03 | -0.066 | -0.083 | 0.084 | -0.059 | -0.042
